CRFR2-BP ag – agonists of human CRF-binding protein/CRF-R2 receptor complex; 0.46% of 350,000 active; HEK293 CRF-R2/CRF-BP, calcium dye fluorescence (FLIPR); percent of saturating CRF peptide response; AID 588473; activation, % at 13.2 µM;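 active means activation of at least 50%, plus an integration ratio under a set limit after plate pattern correction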;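 further: plate controls were neutral control wells without compound for no effect and CRF at EC100 for full effect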
RTF Ca sens inh – cardiac RTF calcium desensitization | IANBD-labeled cardiac RTF, Ca2+ fluorescence | AID 493244 | inhibition, % at 7.15 µM | 0.12% of 340,000 active | P19429+P45379;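 active means inhibition above the mean inhibition of all tested compounds plus 3 SD, cut at about 17% in these data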;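 further: assay run at fixed EC70 calcium of 1.6 mM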
RTF Ca sens act – cardiac RTF calcium sensitization. P19429+P45379. IANBD-labeled TnC RTF fluorescence at EC20 calcium; 0% EC20 calcium, 100% full calcium. activation, % at 7.2 µM. 0.24% of 340,000 active. AID 493008;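 active means activation above the mean over all tested compounds plus 3 SD, cut at about 30% in these data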;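 further: rise in fluorescence read as greater calcium sensitivity of cardiac thin filaments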
CRFR2-BP antag – CRF-BP/CRF-R2 complex antagonism; HEK293 CRF-R2/CRF-BP, CRF-induced calcium fluorescence; inhibition, % at 11.8 µM; 0.59% of 350,000 active; AID 588475;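 active means inhibition of the ligand-induced calcium signal above about 50% at the single tested concentration, limit read from the data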
Myeloid diff MLP – compounds promoting myeloid differentiation | AID 624256 | ER-HoxA9 myeloid progenitors, lysozyme-GFP differentiation, flow cytometry | calls only at 10 µM | 1% of 360,000 active;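 active means normalized GFP-positive differentiation at or above the plate's own cutoff, the solvent-only control mean plus 3 SD; inconclusive means no clear call, values can overlap the other calls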;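 further: cells exposed to compound for four days before flow analysis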
Starred values were filed as active, the others as inactive; i = inactive; ? = inconclusive; · = not tested or not shown; + = active, no number. Only some compounds are listed: those with a hit (about 2.2% of all), similar ones and a draw of the others.

SMILES | CRFR2-BP ag | RTF Ca sens inh | RTF Ca sens act | CRFR2-BP antag | Myeloid diff MLP
Cc1ccc(NC(=O)c2oc3ccccc3c2NC(=O)c2ccc3c(c2)OCO3)cc1 | 0 | -15 | -1 | -44 | +
COc1ccc(Cn2c(C3CCCCC3)nc3c(c(=O)c4ccccc4n3C)c2=O)cc1 | -1 | · | · | -22 | ·
COc1ccc(C#Cc2c(-c3ccccc3)n(-c3ccccc3)c3ccc(CO)cc23)cc1 | 2 | 4 | 2 | 118* | i
CCN1CCN(CC(=O)N2N=CCC2c2ccccc2)CC1 (stereo not drawn) | 1 | -2 | -7 | 70* | i
O=C(Nc1ccc(Cl)c(-c2nc3ccccc3[nH]2)c1)c1ccc2c(c1)OCO2 | 2 | -4 | -4 | -11 | +
COC(=O)[C@@]12C[C@@H](CC(=O)NCCCCc3ccccc3)C(=O)N(Cc3ccc4c(c3)OCO4)C1=CCC(C)(C)C2 | · | · | · | · | +
Cc1cccc(NC(=O)CSc2nnc(-c3ccncc3)n2CC2CCCO2)c1 (stereo not drawn) | 0 | -5 | -6 | 13 | i
O=C1OCc2cc(NC(=O)C3CCCO3)ccc21 (stereo not drawn) | -1 | -1 | 5 | 5 | i
CCCC(=NC(C)CC)C1=C(O)CC(c2ccccc2)CC1=O (stereo not drawn) | -1 | 2 | 1 | 2 | i
COc1ccc(NS(=O)(=O)c2ccc(N3CCOCC3)c(NC(=O)c3ccc(F)cc3)c2)cc1 | -1 | 0 | -7 | -19 | i
COCCN(C(=O)CN1CCCc2ccccc21)c1c(N)n(Cc2ccccc2)c(=O)[nH]c1=O | 0 | -100 | 61* | 15 | i
CCOC(=O)C1(Cc2ccccc2)CCCCCC1=O (stereo not drawn) | -5 | -6 | 1 | 12 | i
Cc1nn(-c2ccccc2)c(C)c1/C=N/n1c(-c2ccccc2Br)n[nH]c1=S | -6 | 3 | -11 | 71* | i
Cc1ccc(S(=O)(=O)NCc2ccncc2)c(C)c1C | 53* | -7 | -1 | -8 | ·
Nc1ccc2c(c1)C(=NO)c1ccccc1-2 | -3 | 3 | -5 | 96* | i
Cc1ccc(S(=O)(=O)CCC(=O)OCc2nnc(-c3ccc([N+](=O)[O-])cc3)o2)cc1 | 0 | -3 | -1 | -3 | i
N/C(=N\c1nc2c(c(=O)[nH]1)CCC2)Nc1ccccc1C(F)(F)F | -1 | 17* | 1 | -36 | i
O=S(=O)(NCc1ccc(C(F)(F)F)cc1)c1ccc(-n2cnnn2)cc1 | 0 | 2 | -4 | 6 | +
N#CCCN(Cc1ccccc1)C(=O)CCC(=O)c1ccc(F)cc1 | -1 | · | · | 3 | i
CCOC(=O)c1c(-c2ccccc2)csc1NC(=O)/C(C#N)=C\c1ccc(O)c(OC)c1 | 132* | -64 | 40* | -51 | +
Cc1ccc(Cl)cc1NC(=O)CC1NC2CCCCC2NC1=O (stereo not drawn) | 4 | -9 | 6 | 0 | +
CCCCn1c(=NC(=O)c2cccnc2)c(C#N)cc2c(=O)n3cccc(C)c3nc21 | 89* | -19 | 14 | -9 | i
O=c1[nH]c(=O)n(-c2ccccc2)c2c1C(C(F)(F)F)(C(F)(F)F)N=C(CCC1CCCCC1)N2 | 109* | 2 | -8 | -53 | i
COc1cc(CN2CCc3c([nH]c4ccccc34)C2)cc(OC)c1 | 7 | 2 | 5 | -13 | +
O=C(Nc1cccc(F)c1)Nc1nnc([C@@H]2O[C@H](CO)[C@@H](O)[C@H]2O)s1 | · | · | · | · | i
SMILES | CRFR2-BP ag | RTF Ca sens inh | RTF Ca sens act | CRFR2-BP antag | Myeloid diff MLP
Cn1nc(N)c2c(-c3ccc(Cl)cc3)c(C#N)c(N)nc21 | 2 | -1 | 11 | -24 | i
CC1CCN(C(=O)CSc2nc3c(c(=O)n2C)SC(C)C3)CC1 (stereo not drawn) | 0 | 3 | 3 | 10 | i
COc1cccc(/C(C)=N/NS(=O)(=O)c2ccc(Cl)cc2)c1 | 1 | -1 | -4 | 54* | i
C/C=C(/C)C(=O)OC1CC(C)(C)C[C@H]2C3=CC[C@@H]4[C@@]5(C)CCC(O[C@@H]6O[C@@H](C(=O)O)[C@@H](O)C(O[C@@H]7OC[C@H](O)[C@@H](O)[C@@H]7O[C@@H]7OC(CO)C(O)[C@@H](O)[C@@H]7O)C6O[C@@H]6OC(CO)C(O)C(O)C6O)[C@@](C)(CO)[C@@H]5CC[C@]4(C)[C@]3(C)CC(O)[C@@]12CO (stereo partly drawn) | 112* | 9 | 3 | -40 | i
O=C(Nc1cccc(F)c1)c1cc(S(=O)(=O)N2CCOCC2)ccc1N1CCCC1 | 66* | 0 | -4 | -35 | i
Cc1nc(C)c(-c2nnc(-c3ccc(C(C)(C)C)cc3)o2)cc1C(=O)NN | 1 | 9 | -1 | -28 | +
COC1=C/C(=C/c2c(N)n3c(nc2=O)sc2cc(S(C)(=O)=O)ccc23)C=CC1=O | 96* | -9 | 16 | -87 | i
COc1ccc(C(C)=O)cc1COC(=O)Cc1cc(OC)c(OC)c(OC)c1 | 0 | -19 | -5 | -7 | i
CCN1CCN(C(=O)C2=CC(c3ccc(OC)cc3)=NS(=O)(=O)N2C)CC1 | 1 | -3 | 1 | 63* | i
CCOC(=O)CNC(=O)c1c(C)nn(C)c1Cl | 0 | 5 | 0 | 26 | i
OC[C@@H]1CN(Cc2ccc(-c3ccccc3)cc2)C[C@H](n2cnc3c(NCc4ccc(F)cc4)ncnc32)O1 | · | · | · | · | i
Cc1ccc(S(=O)(=O)Nc2cc(=O)[nH]c(SCc3ccc(Cl)cc3)n2)cc1 | 0 | 8 | 3 | 17 | i
N#Cc1cc2c(nc1SCc1ccccc1)CCC2 | -2 | -7 | -6 | -24 | i
O=C(C1CCCC1)N1CCCC(Nc2ccc(F)cc2)C1 (stereo not drawn) | 117* | 0 | -1 | -78 | i
OCC[C@@H]1C[C@@H](O)[C@H](O)[C@]2(CCCCO2)O1 | 0 | -34 | 2 | -2 | i
CC1=CC(C)(C)N(C(=O)CSc2nnc(N)s2)c2ccccc21 | 53* | -1 | 2 | -26 | i
CC#CCCC(=O)N1C=Cc2ccccc2C1C#N (stereo not drawn) | -1 | -5 | 1 | 56* | i
O=C(CNC(=O)C1CC(=O)N(c2cccc3ccccc23)C1)Nc1ccccc1Br (stereo not drawn) | 1 | -2 | -2 | -2 | i
Cc1c(CCC(=O)O)c(=O)oc2cc3occ(-c4ccc(Br)cc4)c3cc12 | -1 | 6 | -8 | 10 | +
CCc1sc(C(=O)NCCc2ccc(S(N)(=O)=O)cc2)cc1Br | -9 | -2 | 1 | 61* | i
COc1cccc(OCCOCCN(C)CCO)c1 | -1 | -6 | 3 | 6 | +
C=CCn1c(Cc2ccc(OC)cc2)nnc1SCC(N)=O | 1 | -1 | 2 | -21 | i
Cc1noc(/C=C/c2ccccn2)c1[N+](=O)[O-] | -2 | -2 | 0 | -2 | +
CC(C)OCc1c(C(=O)OC/C(O)=C(\C#N)c2nc3ccccc3[nH]2)oc2ccccc12 | 4 | 3 | -11 | 62* | i
COC(=O)N/N=C/c1cn(Cc2ccc(F)cc2)c2ccccc12 | -2 | -3 | 2 | -5 | i
Cc1nnsc1C(=O)Nc1cc(Cl)ccc1Cl | -2 | -17 | 10 | -4 | i
O=C(NCC1CCCO1)c1onc(CSc2cccc3ccccc23)c1C(=O)O (stereo not drawn) | -5 | -7 | 4 | 50* | i

Compound activity (PubChem)
